Measurements taken from PubChem BioAssay (NCI).
The panel holds about 83,000 compounds, 20% with a hit somewhere; the sample as a whole holds those more often.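 Method: cells in 96-well plates; compound added at one concentration; 48 h incubation; percent growth measured; values under 10 scored active.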 Unmarked numbers belong to inactive results. The source made the active and inactive calls.

How the values were obtained:
Assay in all cases: NCI-60 one-dose screen, 48 h (100 = growth as untreated, 0 = no growth, -100 = all killed)
Settings in all cases: 10 µM unless noted
NCI-H23 lung = system: NCI-H23 lung
NCI-H226 lung = system: NCI-H226 lung
NCI-H322M lung = system: NCI-H322M lung
HOP-62 NSCLC = system: HOP-62 NSCLC
NCI-H460 lung = system: NCI-H460 lung
HOP-92 NSCLC = system: HOP-92 NSCLC
NCI-H522 lung = system: NCI-H522 lung
A549/ATCC NSCLC = system: A549/ATCC NSCLC
786-0 renal = system: 786-0 renal
COLO 205 colon = system: COLO 205 colon
DU-145 prostate = system: DU-145 prostate
K-562 leukemia = system: K-562 leukemia
MALME-3M melanoma = system: MALME-3M melanoma
MDA-MB-231 breast = system: MDA-MB-231 breast
RXF 393 renal = system: RXF 393 renal
SF-268 CNS = system: SF-268 CNS
SF-295 CNS = system: SF-295 CNS
SF-539 CNS = system: SF-539 CNS
UACC-257 melanoma = system: UACC-257 melanoma
M14 melanoma = system: M14 melanoma

Compound	growth (NCI-H23 lung)	growth (NCI-H226 lung)	growth (NCI-H322M lung)	growth (HOP-62 NSCLC)	growth (NCI-H460 lung)	growth (HOP-92 NSCLC)	growth (NCI-H522 lung)	growth (A549/ATCC NSCLC)	growth (786-0 renal)	growth (COLO 205 colon)	growth (DU-145 prostate)	growth (K-562 leukemia)	growth (MALME-3M melanoma)	growth (MDA-MB-231 breast)	growth (RXF 393 renal)	growth (SF-268 CNS)	growth (SF-295 CNS)	growth (SF-539 CNS)	growth (UACC-257 melanoma)	growth (M14 melanoma)
CCCCN[C@H]1CC[C@@]2(C)[C@@H](CC[C@@]3(C)[C@H]2[C@H](O)C[C@H]2/C(=C(\CCC=C(C)C)C(=O)OC)[C@@H](OC(C)=O)C[C@@]23C)[C@@H]1C	90.5%	98%	97.2%	103%	100%	86.5%	93%	103%	99.2%	104%	112%	30.5%	96.9%	114%	103%	100%	99%	99.3%	98.1%	96.2%
CC1=Nc2cnc(Nc3ccc(OCCN4CCCC4)cc3)nc2Nc2ccccc21	80.4%	77.8%	44.6%	86.4%	64.2%	43.2%	73.9%	86.5%	54%	72.2%	56.1%	39.6%	68%	59.7%	36%	63.9%	85.6%	68.6%	89.3%	52.6%
COc1ccc(C(=O)Nc2ncc(Cc3cccc(Cl)c3)s2)cc1OC	46.8%	42.2%	39.6%	4.67% (active)	13.7%	54.6%	-11% (active)	34%	26.9%	1.48% (active)	30.5%	11.6%	47.6%	39.1%	-7.25% (active)	50.8%	6.3% (active)	-12.3% (active)	23.1%	8.45% (active)
N#C/C(=C\c1ccc(-c2ccc(Cl)cc2)o1)C(=O)Nc1ncc(Cc2ccc(Cl)cc2)s1	31.8%	65%	22.8%	-9.27% (active)	-38.3% (active)	94.6%	46.3%	-8.3% (active)	42%	57.2%	19.6%	62.2%	5.36% (active)	36.7%	109%	71.6%	9.09% (active)	27.1%	-28.3% (active)	39.1%
COC(=O)CCC(=O)C(=O)OC	0.491% [10 mM] (active)	-14.9% [10 mM] (active)	10.2% [10 mM]	11.3% [10 mM]	7.63% [10 mM] (active)	-16% [10 mM] (active)	-63.9% [10 mM] (active)	26% [10 mM]	5.84% [10 mM] (active)	79.8% [10 mM]	10.6% [10 mM]	7.9% [10 mM] (active)	42.4% [10 mM]	35.5% [10 mM]	-8.87% [10 mM] (active)	-10.3% [10 mM] (active)	30.2% [10 mM]	4.1% [10 mM] (active)	-15.1% [10 mM] (active)	7.27% [10 mM] (active)
OB(O)c1cccc(-c2nc3ccc4[nH]ncc4c3c3c2CCCC3)c1	73%	81.6%	45%	42.3%	32.6%	47.6%	62.9%	41.8%	41.4%	41.7%	50.3%	52.6%	120%	26.1%	13.6%	37.9%	71.6%	20.9%	103%	64.8%
CN(C)CCCn1c2c(c3ncccc3c1=O)C(=O)c1ccccc1-2	54.8%	54.1%	44.1%	51.9%	11.6%	70.9%	34.4%	42%	52.2%	20.4%	39.3%	24.7%	61.9%	63.6%	57.3%	42.3%	50.7%	21%	72.8%	48.6%
Cn1cccc1C(=O)C1C(c2cccc([N+](=O)[O-])c2)C2C3CCCCC3CN2C12C(=O)Nc1ccc(Cl)cc12 (stereo not given)	49.3%	41.5%	75.6%	62.3%	37.3%	35%	52.3%	29.1%	66.4%	20.6%	38.7%	33.4%	68.1%	55.6%	-16.8% (active)	52.3%	82.3%	77.2%	70.7%	52.4%
